Screening data from PubChem.
In the library only some 7.9% were active in any assay of this set; here they are far more common.
HT1080 IDH1KD tx = qHTS for induction of synthetic lethality in tumor cells producing 2HG: qHTS for the HT-1080-IDH1KD cell line; 360,000 compounds, 2% hits; AID 686971, 2013; HT-1080 IDH1 knockdown viability, ATP luminescence, 48 h; Potency, µM (series often up to 46.1 µM), inactives show top-dose activity, negative = toxicity, usual class: cytotoxic;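 note: 0% = DMSO wells and -100% = cell-free medium wells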
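Assay cells: HT-1080 with IDH1 knockdown, 750 per well, RPMI/5% FBS. Exposure: 48 h at 37 °C following 2 h pre-incubation. Read: CellTiter-Glo luminescence; fitted concentration-response, curve class assigned.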
MCF10A rereplic = A quantitative high throughput screen for small molecules that induce DNA re-replication in MCF 10a normal breast cells; Potency, µM (titrated, usually from 46.1 µM), for inactives: at the top dose activity, positive = re-replication, usual class: activators; MCF 10A DNA re-replication, Hoechst nuclear intensity, 48 h; 350,000 compounds, 2.9% hits; note: % of control where 0% means no effect; nearly all actives have a fitted effect of over 50% in size
SW480 rereplic = A quantitative high throughput screen for small molecules that induce DNA re-replication in SW480 colon adenocarcinoma cells. SW480 DNA re-replication, Hoechst DNA content imaging, 48 h. Potency, µM (series often up to 46.1 µM), for inactives: at the highest dose re-replication activation, usual class: activators. 340,000 compounds, 1.8% hits. AID 624297, 2012; note: % of control where 0% means no effect; nearly all actives have a fitted effect of over 55% in size
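DNA re-replication was detected as more nuclei of elevated Hoechst intensity after 48 hr exposure to compound (23 nL pinned per well of 250 cells).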
KB-V1 MDR tox = qHTS assay for MDR1-selective chemotherapeutics: Primary screen using the drug-selected MDR subline cells KB-V1; KB-V1 MDR cells viability, CellTiter-Glo, 72 h; Potency, µM (series often up to 46.1 µM), usual class: cytotoxic; 400,000 compounds, 3.4% hits; AID 1347076, 2019; note: % is set by controls: 0 for no effect and ±100 for the full control effect; nearly all actives have a fitted effect of over 60% in size
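Potencies derive from concentration-effect curves fitted to normalized luminescence (CellTiter-Glo) of KB-V1 cells treated for 72 h at 37 degrees C in phenol-red-free DMEM containing 10% FBS.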
HT1080NT lethal = qHTS for induction of synthetic lethality in tumor cells producing 2HG: qHTS for the HT-1080-NT fibrosarcoma cell line; HT-1080-NT fibrosarcoma viability, CellTiter-Glo ATP luminescence, 48 h; Potency, µM (doses to about 46.1 µM), inactives show at the highest dose activity, negative = less viability, hits mostly cytotoxic; 360,000 compounds, 1.6% hits; AID 686970, 2013;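 note: NT is the 2HG producing partner of a matched IDH1 knockdown line; 0% = DMSO-treated cells and -100% = media-only wells without cells; nearly all actives have a fitted effect of over 55% in size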
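HT-1080-NT fibrosarcoma cells (2HG-overproducing), 750 cells/well in RPMI with 5% FBS, dosed after 2 h and incubated 48 h at 37C. CellTiter-Glo luminescence normalized to DMSO and no-cell wells; concentration-response curves fitted and classed.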
KB-3-1 tox = qHTS assay for MDR1-selective chemotherapeutics: Primary screen using the parental adenocarcinoma cell KB-3-1. KB-3-1 viability, CellTiter-Glo ATP luminescence, 72 h. Potency, µM (highest dose often 46.1 µM), actives largely listed as cytotoxic. 400,000 compounds, 1.4% hits. AID 1347075, 2019; note: % is set by controls: 0 for no effect and ±100 for the full control effect; nearly all actives have a fitted effect of over 60% in size
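Parental KB-3-1 adenocarcinoma cells in phenol-red-free DMEM with 10% FBS were pin-treated with compounds at several concentrations, incubated 72 h at 37 °C, and viability read by CellTiter-Glo luminescence; concentration-effect curves were fitted after normalization.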
* = called active by the depositor; [ ] = remark or other dose. Calls come from the whole dose curve; as a rule, active = well fitted curve in the direction sought with a large enough effect; inconclusive = small, poorly fitted or top-dose-only effect, or another doubt; inactive = no such curve, though single readings can be large; an effect the other way counts as inactive or inconclusive. Potency is the fitted concentration of half-maximal effect.

`O=C(O)CCC(=O)Nc1cccc2cccnc12` gave HT1080 IDH1KD tx 13%, MCF10A rereplic -8%, SW480 rereplic 0%, KB-V1 MDR tox inactive, HT1080NT lethal -9% and KB-3-1 tox inactive.
CC1=C(C(=O)Nc2ccc(C)cc2C)C(c2cccs2)n2nc(SCc3ccccc3Cl)nc2N1 (stereo unspecified) was read as KB-V1 MDR tox inactive and KB-3-1 tox inactive.
For O=C(Nc1ccccc1)c1cccc(Cn2cc(C(F)(F)F)ccc2=O)c1 the results were HT1080 IDH1KD tx -6%, MCF10A rereplic -4%, SW480 rereplic -10%, KB-V1 MDR tox inactive, HT1080NT lethal 3% and KB-3-1 tox inactive.
For CC(=O)Nc1ccc(Nc2nc(-c3c(C)nc4ccccn34)cs2)cc1 the results were HT1080 IDH1KD tx 2.9µM*, MCF10A rereplic inconclusive, SW480 rereplic inconclusive, KB-V1 MDR tox inconclusive, HT1080NT lethal inconclusive and KB-3-1 tox inconclusive.
For O=C(COC(=O)c1ccccc1Cc1ccccc1)Nc1ccc(SC(F)F)cc1 the results were HT1080 IDH1KD tx 1%, MCF10A rereplic 26µM*, SW480 rereplic inconclusive, KB-V1 MDR tox inconclusive, HT1080NT lethal 6% and KB-3-1 tox inactive.
O=C(NC1CCOCC1)C1CCC(=O)N(Cc2ccc(Cl)cc2)C1 (stereo unspecified) was read as HT1080 IDH1KD tx -2%, MCF10A rereplic 9%, SW480 rereplic 9.2µM*, KB-V1 MDR tox inactive, HT1080NT lethal 3% and KB-3-1 tox inconclusive.
For O=C(Nc1ccc(SC(F)F)cc1)c1ccc(F)cc1 the results were HT1080 IDH1KD tx -3%, MCF10A rereplic 0.82µM*, SW480 rereplic inconclusive, KB-V1 MDR tox inactive, HT1080NT lethal -9% and KB-3-1 tox inactive.
Screening CCC(CC)CN1CCC(CN2CCNC(=O)C2=O)CC1 returned HT1080 IDH1KD tx -6%, MCF10A rereplic 2.1µM*, SW480 rereplic -1%, KB-V1 MDR tox inactive, HT1080NT lethal -13% and KB-3-1 tox inactive.
Screening COc1cc2c(cc1OC)CN(C(=O)c1cccc(S(=O)(=O)N3CCc4ccccc43)c1)CC2 returned HT1080 IDH1KD tx -29%, MCF10A rereplic inconclusive, SW480 rereplic 25%, KB-V1 MDR tox 21µM*, HT1080NT lethal -2% and KB-3-1 tox inactive.
Screening COC(=O)CC1C(=O)NCCN1C(=S)Nc1ccc(F)cc1 (stereo unspecified) returned HT1080 IDH1KD tx 3%, MCF10A rereplic 1%, SW480 rereplic 1%, KB-V1 MDR tox inconclusive, HT1080NT lethal 7% and KB-3-1 tox inactive.
COc1ccc(/C=N/NC(=O)c2cccnc2)cc1CSc1nc2ccccc2s1 was read as HT1080 IDH1KD tx inconclusive, MCF10A rereplic inconclusive, SW480 rereplic 21µM*, KB-V1 MDR tox 12µM*, HT1080NT lethal inconclusive and KB-3-1 tox inconclusive.
For Nc1nc(=S)c2[nH]c(=S)[nH]c2[nH]1 the results were HT1080 IDH1KD tx inconclusive, MCF10A rereplic inconclusive, SW480 rereplic inconclusive, KB-V1 MDR tox inconclusive, HT1080NT lethal 0% and KB-3-1 tox inconclusive.
`CCOC(=O)N1CCN(S(=O)(=O)c2ccc3c(c2)SC(C)C(=O)N3)CC1` (stereo unspecified) gave HT1080 IDH1KD tx -11%, MCF10A rereplic -5%, SW480 rereplic -4%, KB-V1 MDR tox 4.6µM*, HT1080NT lethal -1% and KB-3-1 tox inconclusive.
Screening O=C(N/N=C/c1cccc(O)c1)c1ccc(NC(=O)C2CCCCC2)cc1 returned HT1080 IDH1KD tx -27%, MCF10A rereplic 19%, SW480 rereplic -4%, KB-V1 MDR tox inactive, HT1080NT lethal -7% and KB-3-1 tox inactive.
For Cc1ccc(Nc2nc3ccccc3c3nncn23)cc1C the results were KB-V1 MDR tox inactive and KB-3-1 tox inactive.
COCCNC(=O)Nc1ccc2nc(-c3cccs3)c(-c3cccs3)nc2c1 was read as HT1080 IDH1KD tx -2%, MCF10A rereplic 23µM*, SW480 rereplic inconclusive, KB-V1 MDR tox inactive, HT1080NT lethal -4% and KB-3-1 tox inactive.
`O=C(NCCS(=O)(=O)N1CCN(c2ccccc2F)CC1)c1cccs1` gave HT1080 IDH1KD tx -1%, MCF10A rereplic -2%, SW480 rereplic 5%, KB-V1 MDR tox inconclusive, HT1080NT lethal -2% and KB-3-1 tox inactive.
Screening N#C/C(=C/c1cccs1)c1ccccn1 returned HT1080 IDH1KD tx 15%, MCF10A rereplic 2%, SW480 rereplic -14%, KB-V1 MDR tox inactive, HT1080NT lethal 11% and KB-3-1 tox inactive.
`COc1ccc(-c2noc(-c3ccc(NC4CCCCC4)c([N+](=O)[O-])c3)n2)cc1` gave KB-V1 MDR tox inconclusive and KB-3-1 tox inactive.
`COC(=O)c1cc(OC)c(OC)cc1NC(=O)Cn1nnc(-c2ccccc2Cl)n1` gave HT1080 IDH1KD tx 4%, MCF10A rereplic 17%, SW480 rereplic 15µM*, KB-V1 MDR tox inconclusive, HT1080NT lethal 14%[9.24 µM] and KB-3-1 tox inactive.
Screening COc1ccc(-c2nc(CNC(=O)NC3CCCCC3)c(C)o2)cc1 returned KB-V1 MDR tox inactive and KB-3-1 tox inactive.
`O=C(CSc1nnc2scc(-c3ccc(Cl)cc3)n12)NCc1ccco1` gave HT1080 IDH1KD tx 1%, MCF10A rereplic inconclusive, SW480 rereplic 0%, KB-V1 MDR tox 23µM*, HT1080NT lethal 5% and KB-3-1 tox inactive.
For CCCCOc1ccc(C(=O)NCC(=O)NCC2CCCO2)cc1 (stereo unspecified) the results were HT1080 IDH1KD tx 14%, MCF10A rereplic 0%, SW480 rereplic 3% and HT1080NT lethal 9%.
For COc1ccc(-c2cc(C(F)(F)F)nc(SCC(=O)Nc3ccc(C(C)=O)cc3)n2)cc1 the results were KB-V1 MDR tox inconclusive and KB-3-1 tox inactive.
CCCn1c(SCC(=O)c2ccc3c(c2)NC(=O)CO3)nc2ccccc21 was read as HT1080 IDH1KD tx -18%, MCF10A rereplic inconclusive, SW480 rereplic 0%, KB-V1 MDR tox inactive, HT1080NT lethal inconclusive and KB-3-1 tox inactive.
For CCC(C)NC(=O)c1ccc2nc(Cc3ccc(OC)cc3)oc2c1 (stereo unspecified) the results were HT1080 IDH1KD tx -3%, MCF10A rereplic -2%, SW480 rereplic -1%, KB-V1 MDR tox inactive, HT1080NT lethal 3% and KB-3-1 tox inactive.
`CC(C)C(OC(=O)C1=Cc2ccccc2OC1)C(=O)NCC1CCCO1` (stereo unspecified) gave HT1080 IDH1KD tx 3%, MCF10A rereplic 16µM*, SW480 rereplic -8%, KB-V1 MDR tox inactive, HT1080NT lethal -5% and KB-3-1 tox inactive.
